The values that follow come from PubChem BioAssay.

Unmarked numbers belong to inactive results. Activity calls are given as the source filed them.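 How the source made its calls, unless noted: active means inhibition above 50%; inactive means the rest.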

Chain of L-lactate dehydrogenase (Plasmodium falciparum (isolate CDC / Honduras)) (Q27743 whole entry, looked up): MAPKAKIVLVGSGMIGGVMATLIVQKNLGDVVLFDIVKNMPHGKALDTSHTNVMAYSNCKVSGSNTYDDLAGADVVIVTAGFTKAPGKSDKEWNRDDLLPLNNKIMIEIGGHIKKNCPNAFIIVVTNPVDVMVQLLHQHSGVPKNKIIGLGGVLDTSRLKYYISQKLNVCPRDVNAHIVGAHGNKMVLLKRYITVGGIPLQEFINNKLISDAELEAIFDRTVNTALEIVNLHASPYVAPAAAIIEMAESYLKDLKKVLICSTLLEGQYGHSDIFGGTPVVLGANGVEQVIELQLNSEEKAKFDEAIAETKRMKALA

Tested on in one test: not listed separately
As to the kind of experiment: human hepatoma cell viability loss – ATP luminescence, cytotoxicity control for P. falciparum antimalarial project, primary screen (AID 2303).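 Further: 0% = DMSO wells and 100% = digitonin-killed cells.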 The settings on record: HepG2 viability, 24-48 h, at 10 µM, hits give high values.
One may read the inhibition as the change of the read-out against control, counted positive when it falls. For the compound `Cc1ccccc1C1CCN(C2CCC(NC(=O)/C=C/c3ccc(C(F)(F)F)cc3)CC2)CC1` (stereo not given), the inhibition is 64% (active).

For the compound `Cc1ccoc1C(=O)Nc1ccc(-c2cccc(-c3nc4c(C)cccc4[nH]3)c2)cc1`, the inhibition was 15%.

Regarding `CCCNCc1ccc(-c2ccc(CN(C(=O)c3nn(-c4ccccc4)nc3C)C(C)CN(C)C)cc2)nc1` (stereo not given), the inhibition was 27%.

Take `O=C(Cn1c(CCc2cccc(F)c2F)nc(=O)c2ccccc21)N(Cc1ccc(-c2ccc(C(F)(F)F)cc2)cc1)C1CCN(C2=NCCS2)CC1`: the inhibition was 62% (active).

For the compound `COc1cc2nc(NCCc3ccccc3)nc(NCc3nccs3)c2cc1OC`, the inhibition is 1%.

For `COc1ccc(-c2ccc(NC(=O)c3cccc(C#N)c3)cc2)cc1CN1CCN(C)CC1`, the inhibition is 26%.

For `O=C(/C=C/c1cccc2c1OCO2)Nc1ccnc2ccncc12`, the inhibition was 17%.

For `Cc1cc(N2CCN(C)CC2)nc2ccc(NC(=O)Cc3cccc(C(F)(F)F)c3)cc12`, the inhibition was 26%.

In the case of `Nc1nc(N)c2c(ccc3nn(Cc4cccnc4)cc32)n1`, the inhibition was 41%.

Take `COc1ccc(-c2ccc(NC(=O)c3cccc(C#N)c3)cc2)cc1CN1CCCC(C(N)=O)C1` (stereo not given): the inhibition is 12%.

Consider `Cc1cc2nc(-c3ccc(C(=O)NCc4ccc(Cl)c(Cl)c4)cc3)[nH]c2cc1C`, for which the inhibition is 6%.

Consider `O=C(Nc1cccc(Cl)c1Cl)N[C@H]1CCN(CCCCCNC(=O)[C@@H]2C[C@H]2c2ccc(Cl)c(Cl)c2)C1`, for which the inhibition is 40%.

For the compound `O=C(Nc1ccc(CC(=O)N2CCc3cc(Cl)c(N4CCN(C/C=C/c5ccccc5)CC4)cc32)cc1)Nc1cccc([N+](=O)[O-])c1`, the inhibition is -8%.

`NC1CCCN(Cc2ccc(-c3cccc(-c4nc5ccccc5[nH]4)c3)cc2)C1` (stereo not given): the inhibition was 26%.

Consider `O=C(Nc1cccc(Cl)c1N1CCOCC1)C(Cl)(Cl)Cl`, for which the inhibition was 3%.

On to `O=S(=O)(c1cccc(F)c1)c1ccc(Nc2ncnc3cc(Br)sc23)cc1Cl`, for which the inhibition is 20%.

Turning to `CCOC(=O)c1ccc(NC(=O)Nc2ccc(-c3ccc(-c4nc5ccccc5[nH]4)cc3)cc2)cc1`, the inhibition was 49%.

On to `Cc1[nH]c(C)c(-c2ccc(-c3ccccc3F)nc2)c(=O)c1Br`, for which the inhibition is 2%.

For `CCOc1cc(C(=O)NCCCN2CCN(c3cccc(Cl)c3)CC2)ccc1-c1nc2cc(Cl)c(F)cc2[nH]1`, the inhibition was 16%.

`CC(C)CCN1CCC(Oc2ccc(NC(=O)c3ccco3)cc2Cl)CC1`: the inhibition was 1%.

With `Cc1ccc(Nc2ccnc(Nc3ccc(F)c(Cl)c3)n2)cc1O`, the inhibition was 9%.

`CCOc1c(CCNCCCCNCCc2ccc3ccccc3c2OCC)ccc2ccccc12`: the inhibition was 100% (active).

`CC(=O)Oc1cc(C)ccc1C1CCN(CCCCNC(=O)c2ccc(NC(=O)c3ccc(Cl)cc3)cc2)CC1`: the inhibition was 12%.

For `Cc1cc(C)c2[nH]cc(C(=O)O)c(=O)c2c1`, the inhibition is -1%.

Turning to `CN1CCC(Oc2ccc(CN3CC[C@H](NC(=O)c4ccc(F)c(F)c4)C3)c3ccccc23)C1` (stereo not given in full), the inhibition is 20%.

Consider `CC(C)Nc1cc(C(=O)N[C@@H](Cc2ccccc2)[C@H](O)CNC(C)(C)c2cccc(C(F)(F)F)c2)cc(N2CCCCS2(=O)=O)c1`, for which the inhibition is 9%.

For the compound `COc1ccc2c(NN=Cc3ccccn3)ccnc2c1`, the inhibition is 14%.

Turning to `O=C(Nc1ccc(-c2csc3nccn23)cc1)c1ccc(Cl)cc1`, the inhibition is 54% (active).

Turning to `CCOCCCNc1ncc(-c2ccsc2)c(-c2nc(C)cs2)n1`, the inhibition was 0%.

With `CCc1c(CCNCCCCCCNCCc2ccccc2)ccc(OC)c1OC`, the inhibition was 33%.

As for `Nc1nc(N)c2c3c(cnc2n1)CCCC3`, the inhibition was 61% (active).

On to `Cc1nc2ccc([N+](=O)[O-])cc2c(=O)n1OCc1ccccc1`, for which the inhibition was 2%.

Consider `OCC(c1ccccc1)n1c(COc2ccc(Cl)cc2)nc2c(OCCCN3CCCCC3)cccc21` (stereo not given), for which the inhibition is 6%.

In the case of `COc1ccc2nccc([C@@H](O)CN3CCC(NCc4nc5c([N+](=O)[O-])cccc5[nH]4)CC3)c2c1`, the inhibition is 13%.

Turning to `CCC1(CC)N=C(N)N=C(N)C1c1ccc(Cl)c(Cl)c1` (stereo not given), the inhibition is -16%.

As for `COc1c(C2CCN(CCCCNC(=O)c3ccc(-c4ccc(Cl)cc4)cc3)CC2)ccc2c1C(C)(C)CCC2(C)C`, the inhibition was 94% (active).

With `CCOC(=O)c1cccc(NC(=O)Nc2cc(C)nc3ccccc23)c1`, the inhibition is 14%.

On to `O=C(Nc1ccc([N+](=O)[O-])cc1)Nc1nc2ccc(Cl)cc2s1`, for which the inhibition is 63% (active).

Regarding `COc1ccccc1N1CCN(Cc2c(NC(C)=O)sc(C)c2C)CC1`, the inhibition was 9%.

As to `COc1ccc(C=NNc2nc3ccccc3[nH]2)cc1O`, the inhibition is 15%.

A further test concerns the target L-lactate dehydrogenase (Plasmodium falciparum (isolate CDC / Honduras)) (UniProt Q27743). As to the kind of experiment: PfLDH activity inhibition – cell lysate, 3D7 strain, counter-screen for P. falciparum growth inhibition project (AID 2304; call rule not given here;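 further: 0% = vehicle and 100% = reference inhibitor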). To be noted: P. falciparum 3D7 crude extract, LDH APAD/NBT absorbance; at 2 µM; hits give high values. (In general: The purpose of a counterscreen is to sort out artefacts and off-target activity.)
Consider `Cc1ccccc1C1CCN(C2CCC(NC(=O)/C=C/c3ccc(C(F)(F)F)cc3)CC2)CC1` (stereo not given), for which the inhibition is -3%.

In the case of `Cc1ccoc1C(=O)Nc1ccc(-c2cccc(-c3nc4c(C)cccc4[nH]3)c2)cc1`, the inhibition was -4%.

As for `CCCNCc1ccc(-c2ccc(CN(C(=O)c3nn(-c4ccccc4)nc3C)C(C)CN(C)C)cc2)nc1` (stereo not given), the inhibition was -8%.

For `O=C(Cn1c(CCc2cccc(F)c2F)nc(=O)c2ccccc21)N(Cc1ccc(-c2ccc(C(F)(F)F)cc2)cc1)C1CCN(C2=NCCS2)CC1`, the inhibition was 3%.

Take `COc1cc2nc(NCCc3ccccc3)nc(NCc3nccs3)c2cc1OC`: the inhibition is 0%.

For the compound `COc1ccc(-c2ccc(NC(=O)c3cccc(C#N)c3)cc2)cc1CN1CCN(C)CC1`, the inhibition is 8%.

`O=C(/C=C/c1cccc2c1OCO2)Nc1ccnc2ccncc12`: the inhibition is -4%.

For the compound `Cc1cc(N2CCN(C)CC2)nc2ccc(NC(=O)Cc3cccc(C(F)(F)F)c3)cc12`, the inhibition was 3%.

As for `Nc1nc(N)c2c(ccc3nn(Cc4cccnc4)cc32)n1`, the inhibition was 0%.

As to `COc1ccc(-c2ccc(NC(=O)c3cccc(C#N)c3)cc2)cc1CN1CCCC(C(N)=O)C1` (stereo not given), the inhibition is 0%.

On to `Cc1cc2nc(-c3ccc(C(=O)NCc4ccc(Cl)c(Cl)c4)cc3)[nH]c2cc1C`, for which the inhibition is 1%.

Consider `O=C(Nc1cccc(Cl)c1Cl)N[C@H]1CCN(CCCCCNC(=O)[C@@H]2C[C@H]2c2ccc(Cl)c(Cl)c2)C1`, for which the inhibition is -2%.

Turning to `O=C(Nc1ccc(CC(=O)N2CCc3cc(Cl)c(N4CCN(C/C=C/c5ccccc5)CC4)cc32)cc1)Nc1cccc([N+](=O)[O-])c1`, the inhibition is -5%.

In the case of `NC1CCCN(Cc2ccc(-c3cccc(-c4nc5ccccc5[nH]4)c3)cc2)C1` (stereo not given), the inhibition was 2%.

In the case of `O=C(Nc1cccc(Cl)c1N1CCOCC1)C(Cl)(Cl)Cl`, the inhibition was -3%.

Turning to `O=S(=O)(c1cccc(F)c1)c1ccc(Nc2ncnc3cc(Br)sc23)cc1Cl`, the inhibition is -2%.

As for `CCOC(=O)c1ccc(NC(=O)Nc2ccc(-c3ccc(-c4nc5ccccc5[nH]4)cc3)cc2)cc1`, the inhibition is 0%.

Regarding `Cc1[nH]c(C)c(-c2ccc(-c3ccccc3F)nc2)c(=O)c1Br`, the inhibition was -3%.

As for `CCOc1cc(C(=O)NCCCN2CCN(c3cccc(Cl)c3)CC2)ccc1-c1nc2cc(Cl)c(F)cc2[nH]1`, the inhibition was 7%.

On to `CC(C)CCN1CCC(Oc2ccc(NC(=O)c3ccco3)cc2Cl)CC1`, for which the inhibition is 3%.

On to `Cc1ccc(Nc2ccnc(Nc3ccc(F)c(Cl)c3)n2)cc1O`, for which the inhibition is -4%.

For `CCOc1c(CCNCCCCNCCc2ccc3ccccc3c2OCC)ccc2ccccc12`, the inhibition is -3%.

Take `CC(=O)Oc1cc(C)ccc1C1CCN(CCCCNC(=O)c2ccc(NC(=O)c3ccc(Cl)cc3)cc2)CC1`: the inhibition is -5%.

Take `Cc1cc(C)c2[nH]cc(C(=O)O)c(=O)c2c1`: the inhibition is -6%.

Consider `CN1CCC(Oc2ccc(CN3CC[C@H](NC(=O)c4ccc(F)c(F)c4)C3)c3ccccc23)C1` (stereo not given in full), for which the inhibition was 2%.

With `CC(C)Nc1cc(C(=O)N[C@@H](Cc2ccccc2)[C@H](O)CNC(C)(C)c2cccc(C(F)(F)F)c2)cc(N2CCCCS2(=O)=O)c1`, the inhibition is 2%.

Take `COc1ccc2c(NN=Cc3ccccn3)ccnc2c1`: the inhibition was -2%.

With `O=C(Nc1ccc(-c2csc3nccn23)cc1)c1ccc(Cl)cc1`, the inhibition is -5%.

Take `CCOCCCNc1ncc(-c2ccsc2)c(-c2nc(C)cs2)n1`: the inhibition is 1%.

With `CCc1c(CCNCCCCCCNCCc2ccccc2)ccc(OC)c1OC`, the inhibition was -2%.

`Nc1nc(N)c2c3c(cnc2n1)CCCC3`: the inhibition is -4%.

Regarding `Cc1nc2ccc([N+](=O)[O-])cc2c(=O)n1OCc1ccccc1`, the inhibition is -2%.

As for `OCC(c1ccccc1)n1c(COc2ccc(Cl)cc2)nc2c(OCCCN3CCCCC3)cccc21` (stereo not given), the inhibition is -7%.

`COc1ccc2nccc([C@@H](O)CN3CCC(NCc4nc5c([N+](=O)[O-])cccc5[nH]4)CC3)c2c1`: the inhibition is -2%.

For the compound `CCC1(CC)N=C(N)N=C(N)C1c1ccc(Cl)c(Cl)c1` (stereo not given), the inhibition was 7%.

In the case of `COc1c(C2CCN(CCCCNC(=O)c3ccc(-c4ccc(Cl)cc4)cc3)CC2)ccc2c1C(C)(C)CCC2(C)C`, the inhibition is 1%.

As for `CCOC(=O)c1cccc(NC(=O)Nc2cc(C)nc3ccccc23)c1`, the inhibition is 0%.

In the case of `O=C(Nc1ccc([N+](=O)[O-])cc1)Nc1nc2ccc(Cl)cc2s1`, the inhibition is 2%.

`COc1ccccc1N1CCN(Cc2c(NC(C)=O)sc(C)c2C)CC1`: the inhibition was 3%.

`COc1ccc(C=NNc2nc3ccccc3[nH]2)cc1O`: the inhibition was 0%.
